Measurements published in PubChem BioAssay (Tox21).
Inconclusive results are not listed. The source made the active and inactive calls. Unless noted, the call rests on the fitted dose curve; in most records, active means well fitted curve in the direction sought with a large enough effect in the repeat runs; inconclusive means weak or mixed curves; inactive means no such curve, though single readings can be large; an effect the other way counts as inactive or inconclusive.

Key:
[1] = qHTS assay for small molecule agonists of the p53 signaling pathway (AID 651631; calls by dose curve; further: nearly all actives have a fitted effect of over 15% in size)
Outline: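 Readout was fluorescence from the LiveBLAzer FRET substrate, applied for 2 h at room temperature after 16 h compound exposure at 37 °C. Cells were the p53RE-bla HCT-116 line, with beta-lactamase driven by p53 response elements.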

[2] = qHTS assay for small molecules that induce genotoxicity in human embryonic kidney cells expressing luciferase-tagged ATAD5 (AID 651632); further: nearly all actives have a fitted effect of over 15% in size
Outline: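 Test compounds were delivered by pin tool onto HEK293T reporter cells (2,000/well) expressing ATAD5 fused to luciferase. After 16 hr at 37C, 5% CO2, Amplite was added for 30 min at room temperature and luminescence was measured.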

[3] = qHTS assay for small molecules that induce genotoxicity in human embryonic kidney cells expressing luciferase-tagged ATAD5 - cell viability (AID 651634; calls by dose curve; further: nearly all actives have a fitted effect of over 25% in size)
Outline: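 Quantitative high-throughput format. HEK293T cells expressing ATAD5 fused to luciferase were plated at 2,000 cells/well and treated 15.5 hr with compound versus DMSO. Viability was determined by fluorescent live-cell protease substrate, 30 min at 37C.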

[4] = qHTS assay for small molecule disruptors of the mitochondrial membrane potential - cell viability (AID 720634; calls by dose curve;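 further: human HepG2 liver cancer cells; series mostly up to about 83 µM; nearly all actives have a fitted effect of over 20% in size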)
Outline: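 Same-well counter-screen: following the MMP dye addition, CellTiter-Glo was added to 1 hr compound-treated HepG2 cells and luminescence read after 30 min at room temperature.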

[5] = qHTS assay for small molecule disruptors of the mitochondrial membrane potential (AID 720635)
Outline: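 Mitochondrial membrane potential tracked with Mito-MPS dye, red aggregates (ex 540/em 590 nm) against green monomers (ex 490/em 535 nm). Compound treatment 1 hr at 37C, dye 30 min in HepG2.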

[6] = qHTS assay to test for compound auto fluorescence at 590 nm (red) in HepG2 cells (AID 720674)
Outline: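 1 hr compound incubation on HepG2 cells, 37 C, 5% CO2; plate read ex 540 nm / em 590 nm; intensities reported as Rose Bengal sodium equivalents.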

[7] = qHTS assay to test for compound auto fluorescence at 535 nm (green) in HepG2 cells (AID 720675)
[8] = qHTS assay to test for compound auto fluorescence at 460 nm (blue) in HEK293 cells (AID 720678)
Outline: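 Triamterene serves as the blue fluorophore standard. Compound signal at 405/460 nm is read in HEK293 wells (2,000 cells, 10% dialyzed FBS) after overnight treatment at 37C.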

[9] = qHTS assay to test for compound auto fluorescence at 590 nm (red) in HEK293 cells (AID 720679)
Outline: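 We plated HEK293 cells in 10% dialyzed FBS medium, let them adhere for 4-5 hr, then added 23 nL compound. Overnight at 37C and 5% CO2 preceded fluorescence measurement at 540/590nm.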

[10] = qHTS assay to test for compound auto fluorescence at 535 nm (green) in HEK293 cells (AID 720680)
[11] = qHTS assay to test for compound auto fluorescence at 460 nm (blue) in HEK293 cell free culture (AID 720681)
Outline: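 Blue fluorescence (Ex 405/Em 460 nm, triamterene-equivalent) was read immediately after pin transfer of compound or DMSO into medium (DMEM, 10% FBS) without cells.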

[12] = qHTS assay to test for compound auto fluorescence at 535 nm (green) in HEK293 cell free culture (AID 720682)
Outline: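 Compounds were pin-transferred into cell-free DMEM with 10% FBS, and green fluorescence was read at excitation 485 nm and emission 535 nm. Intensities were expressed as fluorescein-equivalent values.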

[13] = qHTS assay to test for compound auto fluorescence at 590 nm (red) in HEK293 cell free culture (AID 720683)
Outline: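 Red-channel autofluorescence of compounds in culture medium (DMEM, 10% FBS), no cells, measured at 540/590 nm. Rose Bengal sodium is the reference fluorophore for equivalence.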

[14] = qHTS assay to test for compound auto fluorescence at 590 nm (red) in HepG2 cell free culture (AID 720684)
Outline: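 No cells present: MEM + 10% FBS only. Compound pinned in, red label read (540/590 nm). Activity = fluorescence equivalent to Rose Bengal sodium.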

[15] = qHTS assay to test for compound auto fluorescence at 460 nm (blue) in HepG2 cell free culture (AID 720685)
Outline: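 Cell-free plates of MEM plus 10% FBS received 23 nL compound or DMSO vehicle; blue-channel (405/460 nm) intensity scored against triamterene as reference fluorophore.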

[16] = qHTS assay to test for compound auto fluorescence at 535 nm (green) in HepG2 cell free culture (AID 720686)
[17] = qHTS assay to test for compound auto fluorescence at 460 nm (blue) in HepG2 cells (AID 720687)
Outline: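 Blue-channel autofluorescence (Ex/Em 405/460 nm, triamterene-equivalent) was measured after 1 hr compound exposure at 37 C, 5% CO2. Cells were HepG2, plated overnight at 37 C in MEM plus 10% FBS.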

[18] = qHTS assay for small molecule agonists of the p53 signaling pathway - cell viability (AID 651633; calls by dose curve; further: series mostly up to about 83 µM; nearly all actives have a fitted effect of over 30% in size)
Outline: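 Viability counter-read: CellTiter-Glo luminescence (30 min, room temperature) in the same p53RE-bla plates. These plates had been exposed to compounds for 16 h at 37 C.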

[19] = biological target: Glucocorticoid receptor (Homo sapiens) (UniProt P04150); assay: qHTS assay to identify small molecule agonists of the glucocorticoid receptor (GR) signaling pathway (AID 720691; active means well fitted activation curve with a large enough effect in the signal ratio in the repeat runs, not every such curve was filed as active; the % refers to the signal ratio)
Sequence of Glucocorticoid receptor (Homo sapiens) (P04150 whole entry, looked up): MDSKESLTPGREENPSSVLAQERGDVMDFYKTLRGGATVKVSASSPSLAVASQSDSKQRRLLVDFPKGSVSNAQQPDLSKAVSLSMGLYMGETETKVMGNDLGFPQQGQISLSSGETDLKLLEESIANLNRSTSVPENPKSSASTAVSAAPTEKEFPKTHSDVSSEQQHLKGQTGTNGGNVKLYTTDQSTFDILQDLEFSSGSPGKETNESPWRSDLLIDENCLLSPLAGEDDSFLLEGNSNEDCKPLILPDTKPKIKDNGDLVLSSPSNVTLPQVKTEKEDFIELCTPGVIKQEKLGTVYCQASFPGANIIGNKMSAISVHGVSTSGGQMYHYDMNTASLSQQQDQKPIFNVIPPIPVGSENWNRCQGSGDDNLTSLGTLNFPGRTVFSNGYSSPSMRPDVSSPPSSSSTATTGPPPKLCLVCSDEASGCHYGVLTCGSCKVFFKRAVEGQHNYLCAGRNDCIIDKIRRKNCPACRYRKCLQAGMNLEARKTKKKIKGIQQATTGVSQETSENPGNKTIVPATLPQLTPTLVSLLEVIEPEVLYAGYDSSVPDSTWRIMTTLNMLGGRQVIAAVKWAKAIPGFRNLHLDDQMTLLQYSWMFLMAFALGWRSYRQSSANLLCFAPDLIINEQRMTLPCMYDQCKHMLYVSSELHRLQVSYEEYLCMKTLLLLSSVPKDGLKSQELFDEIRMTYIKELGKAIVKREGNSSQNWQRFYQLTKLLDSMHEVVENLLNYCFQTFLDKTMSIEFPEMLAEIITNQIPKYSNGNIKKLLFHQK
Outline: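 A HeLa cervical cancer line expressing GR and a glucocorticoid response element-driven beta-lactamase gene is treated with compounds for 18 h; LiveBLAzer B/G FRET substrate is then applied and fluorescence read.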

[20] = biological target: Glucocorticoid receptor (Homo sapiens) (UniProt P04150); assay: qHTS assay to identify small molecule antagonists of the glucocorticoid receptor (GR) signaling pathway (AID 720692; active means well fitted inhibition curve with a large enough effect in the signal ratio in the repeat runs, not every such curve was filed as active; the % refers to the signal ratio)
Outline: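 GRE-bla HeLa line, dex-stimulated (5 nM final). Compound exposure 18 h, 37 C. Beta-lactamase FRET read after 2 h RT substrate.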
On the % scale 0 is the no-effect control and ±100 the full control effect.

Cc1cccc(N)n1
inactive: Potency [1] | Potency [2] | outcome [3] | outcome [4] | Potency [5] | outcome [6] | outcome [7] | outcome [8] | outcome [9] | outcome [10] | outcome [11] | outcome [12] | outcome [13] | outcome [14] | outcome [15] | outcome [16] | outcome [17]

CC(C)(Sc1cc(C(C)(C)C)c(O)c(C(C)(C)C)c1)Sc1cc(C(C)(C)C)c(O)c(C(C)(C)C)c1
inactive: Potency [1] | Potency [2] | outcome [18] | outcome [4] | Potency [5] | fluorescence, relative to Rose Bengal [6] 0.757% [at 18.6 µM] | fluorescence, % of fluorescein control [7] -0.143% [at 18.6 µM] | fluorescence, % of triamterene [8] -0.428% [at 18.6 µM] | fluorescence, % of fluorescent control [9] -1.27% [at 18.6 µM] | fluorescence, % of fluorescein [10] 0.0112% [at 18.6 µM] | fluorescence, % of fluorescent control [11] -0.101% [at 18.6 µM] | activity change [12] 0.0049% [at 18.6 µM] | fluorescence, % of fluorescent control [13] -0.146% [at 18.6 µM] | fluorescence, % of Rose Bengal [14] -0.645% [at 18.6 µM] | fluorescence, % of fluorescent control [15] -0.0941% [at 18.6 µM] | fluorescence, % of fluorescein control [16] -0.106% [at 18.6 µM] | fluorescence, % of fluorescent control [17] 0.0012% [at 18.6 µM]

CCCCS
inactive: Potency [1] | Potency [2] | outcome [18] | outcome [4] | Potency [5] | outcome [6] | outcome [7] | outcome [8] | outcome [9] | outcome [11] | outcome [12] | outcome [13] | outcome [14] | outcome [15] | Potency [19] | outcome [20]

CCCCCCCCCCCC(C)=O
inactive: Potency [1] | Potency [2] | outcome [18] | outcome [4] | Potency [5] | outcome [6] | outcome [7] | outcome [8] | outcome [9] | outcome [10] | outcome [11] | outcome [12] | outcome [14] | outcome [15] | outcome [17] | Potency [19] | outcome [20]

CCCCC(CC)COC(=O)CC#N (centres undefined)
inactive: Potency [1] | Potency [2] | outcome [18] | outcome [4] | Potency [5] | outcome [6] | outcome [7] | outcome [9] | outcome [11] | outcome [12] | outcome [13] | outcome [14] | outcome [15] | outcome [16] | outcome [17]

O=S(=O)(O)c1ccc(Cl)cc1
inactive: Potency [1] | Potency [2] | outcome [18] | outcome [4] | outcome [6] | outcome [7] | outcome [8] | outcome [9] | outcome [10] | outcome [11] | outcome [12] | outcome [13] | outcome [14] | outcome [15] | outcome [17] | Potency [19] | outcome [20]

COC(=O)C(c1ccccc1Cl)N1CCc2sccc2C1 (centres undefined)
inactive: Potency [1] | Potency [2] | outcome [3] | outcome [4] | Potency [5] | outcome [6] | outcome [7] | outcome [8] | outcome [9] | outcome [10] | outcome [11] | outcome [12] | outcome [13] | outcome [14] | outcome [15] | outcome [16] | outcome [17] | Potency [19] | outcome [20]

CCCCCCCCOCCC#N
inactive: Potency [1] | Potency [2] | outcome [18] | outcome [4] | Potency [5] | outcome [6] | outcome [7] | outcome [8] | outcome [9] | outcome [10] | outcome [11] | outcome [12] | outcome [14] | outcome [15] | outcome [16] | outcome [17]

CCCC(=O)CC
inactive: Potency [1] | Potency [2] | outcome [3] | outcome [4] | Potency [5] | outcome [6] | outcome [7] | outcome [8] | outcome [9] | outcome [10] | outcome [11] | outcome [12] | outcome [13] | outcome [14] | outcome [15] | outcome [16] | outcome [17]

CC(O)CCCCn1c(=O)c2c(ncn2C)n(C)c1=O (centres undefined)
inactive: Potency [1] | Potency [2] | outcome [18] | outcome [4] | Potency [5] | outcome [6] | outcome [7] | outcome [8] | outcome [9] | outcome [10] | outcome [11] | outcome [12] | outcome [13] | outcome [14] | outcome [15] | outcome [16] | outcome [17]

CCCCN=C(N)N=C(N)N
inactive: Potency [1] | Potency [2] | outcome [18] | outcome [4] | Potency [5] | outcome [6] | outcome [7] | outcome [8] | outcome [9] | outcome [10] | outcome [11] | outcome [12] | outcome [14] | outcome [15] | outcome [16] | Potency [19] | outcome [20]

CCCC(=O)C(CC)Sc1ccoc1C (centres undefined)
inactive: Potency [1] | Potency [2] | outcome [18] | outcome [4] | Potency [5] | outcome [6] | outcome [8] | outcome [9] | outcome [10] | outcome [11] | outcome [12] | outcome [13] | outcome [14] | outcome [15] | outcome [16]

O=C(O)P(=O)(O)O
inactive: Potency [1] | Potency [2] | outcome [18] | outcome [4] | outcome [6] | outcome [7] | outcome [8] | outcome [9] | outcome [10] | outcome [11] | outcome [12] | outcome [13] | outcome [14] | outcome [15] | outcome [16] | outcome [17] | Potency [19]

CCc1ccc(CC)cc1
inactive: Potency [1] | outcome [18] | outcome [3] | outcome [4] | Potency [5] | outcome [6] | outcome [7] | outcome [8] | outcome [9] | outcome [11] | outcome [12] | outcome [13] | outcome [14] | outcome [15] | outcome [16] | outcome [17] | outcome [20]
